About 7,900 targets were measured; listed, in parts, are those with a hit and a random draw of the rest. About 0.6% of all pairs of compound and target were hits.
Experiments:
Experiment in all cases: log2 fold change, soluble protein after heating vs DMSO (PISA); higher = thermal stabilisation; K562 cells, 10 uM, 30 min; active = over 0.2 and 3.5 SD of the protein, either way, in both replicates (recomputed)
saracatinib = compound: CN1CCN(CCOc2cc(OC3CCOCC3)c3c(Nc4c(Cl)ccc5c4OCO5)ncnc3c2)CC1 [saracatinib]
Method in brief: (§1)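 K562 cells (2×10^6 cells/mL) were treated with 10 μM compound for 30 min, and aliquots were heated for 3 min over 48°C-58°C. Pooled aliquots were extracted in PBS with 0.5% NP-40 at 4°C, and the supernatant after 21,000xg for 90 min was measured by TMTpro 16plex LC-MS/MS with channel sums equalised. Reported thermal stability, relative to control samples and from duplicates, is a log2 fold change.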

sotrastaurin = compound: CN1CCN(c2nc(C3=C(c4c[nH]c5ccccc45)C(=O)NC3=O)c3ccccc3n2)CC1 [sotrastaurin]
Method in brief: as §1

alvocidib = compound: CN1CC[C@H](c2c(O)cc(O)c3c(=O)cc(-c4ccccc4Cl)oc23)[C@H](O)C1 [alvocidib]
Method in brief: as §1

Tubastatin A = compound: CN1CCc2c(c3ccccc3n2Cc2ccc(C(=O)NO)cc2)C1 [Tubastatin A]
Method in brief: as §1

[1] = compound: CNC(=O)C1=CC=CC=C1NC2=NC(=NC=C2Cl)NC3=C(C=C(C=C3)N4CCOCC4)OC
Method in brief: as §1

defactinib = compound: CNC(=O)c1ccc(Nc2ncc(C(F)(F)F)c(NCc3nccnc3N(C)S(C)(=O)=O)n2)cc1 [defactinib]
Method in brief: as §1

rucaparib = compound: CNCc1ccc(-c2[nH]c3cc(F)cc4c3c2CCNC4=O)cc1 [rucaparib]
Method in brief: as §1

[2] = compound: CNc1nc(-c2ccc3c(N)n[nH]c3c2)cc(N2C[C@@H](C(=O)NC3CCCCC3)CC[C@H]2C)n1
Method in brief: as §1

encorafenib = compound: COC(=O)N[C@@H](C)CNc1nccc(-c2cn(C(C)C)nc2-c2cc(Cl)cc(NS(C)(=O)=O)c2F)n1 [encorafenib]
Method in brief: as §1

[3] = compound: COC(=O)[C@H](CCSC)NC(=O)C1=C(C=C(C=C1)NC[C@H](CS)N)C2=CC=CC=C2
Method in brief: as §1

[4] = compound: COC1=CC=C(C=C1)CN2C=CC3=C2C=C(C=C3)C(=O)NO
Method in brief: as §1

filanesib = compound: CON(C)C(=O)N1N=C(c2cc(F)ccc2F)S[C@@]1(CCCN)c1ccccc1 [filanesib]
Method in brief: as §1

zotarolimus = compound: CO[C@H]1C[C@@H]2CC[C@@H](C)[C@@](O)(O2)C(=O)C(=O)N2CCCC[C@H]2C(=O)O[C@H]([C@H](C)C[C@@H]2CC[C@H](n3cnnn3)[C@H](OC)C2)CC(=O)[C@H](C)/C=C(\C)[C@@H](O)[C@@H](OC)C(=O)[C@H](C)C[C@H](C)/C=C/C=C/C=C/1C [zotarolimus]
Method in brief: as §1

idasanutlin = compound: COc1cc(C(=O)O)ccc1NC(=O)[C@@H]1N[C@@H](CC(C)(C)C)[C@](C#N)(c2ccc(Cl)cc2F)[C@H]1c1cccc(Cl)c1F [idasanutlin]
Method in brief: as §1

alisertib = compound: COc1cc(Nc2ncc3c(n2)-c2ccc(Cl)cc2C(c2c(F)cccc2OC)=NC3)ccc1C(=O)O [alisertib]
Method in brief: as §1

[5] = compound: COc1cc2nc(-c3cc(F)ccc3O)nc(N[C@@H]3CNC[C@H]3C(C)(C)O)c2cc1OC
Method in brief: as §1

gefitinib = compound: COc1cc2ncnc(Nc3ccc(F)c(Cl)c3)c2cc1OCCCN1CCOCC1 [gefitinib]
Method in brief: as §1

[6] = compound: COc1cccc2cc(-c3nc([C@H]4CC[C@H](C(=O)O)CC4)n4ncnc(N)c34)[nH]c12
Method in brief: as §1

lapatinib = compound: CS(=O)(=O)CCNCc1ccc(-c2ccc3ncnc(Nc4ccc(OCc5cccc(F)c5)c(Cl)c4)c3c2)o1 [lapatinib]
Method in brief: as §1

pictilisib = compound: CS(=O)(=O)N1CCN(Cc2cc3nc(-c4cccc5[nH]ncc45)nc(N4CCOCC4)c3s2)CC1 [pictilisib]
Method in brief: as §1

Measured: log2 fold change

NMNAT1 (UniProt Q9HAN9)
Sequence of UniProt Q9HAN9 (Q9HAN9 whole entry, looked up): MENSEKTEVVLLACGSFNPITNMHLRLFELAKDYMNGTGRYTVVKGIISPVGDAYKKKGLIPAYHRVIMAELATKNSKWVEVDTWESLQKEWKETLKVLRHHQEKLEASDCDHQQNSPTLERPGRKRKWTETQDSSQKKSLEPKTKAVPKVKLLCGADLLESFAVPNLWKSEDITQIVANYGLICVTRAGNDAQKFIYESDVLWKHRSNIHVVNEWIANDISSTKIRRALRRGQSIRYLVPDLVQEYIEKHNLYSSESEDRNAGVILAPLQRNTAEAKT
inactive: saracatinib -0.044 | sotrastaurin -0.033 | alvocidib 0.158 | Tubastatin A 0.07 | [1] -0.121 | defactinib 0.237 | rucaparib 0.354 | [2] 0.02 | encorafenib 0.147 | [3] 0.091 | [4] -0.168 | filanesib 0.354 | zotarolimus -0.023 | idasanutlin 0.154 | alisertib -0.115 | [5] 0.132 | gefitinib -0.022 | [6] -0.102 | lapatinib 0.018 | pictilisib -0.014

MRPS21 (UniProt P82921)
inactive: saracatinib -0.193 | sotrastaurin 0.036 | alvocidib -0.095 | Tubastatin A -0.056 | [1] 0.038 | defactinib -0.075 | rucaparib -0.016 | [2] 0.127 | encorafenib 0.045 | [3] -0.075 | [4] 0.007 | filanesib 0.032 | zotarolimus 0.026 | idasanutlin -0.293 | alisertib 0.043 | [5] -0.053 | gefitinib 0.019 | [6] 0.021 | lapatinib 0.261

MNAT1 (UniProt P51948)
Sequence of UniProt P51948 (P51948 whole entry, looked up): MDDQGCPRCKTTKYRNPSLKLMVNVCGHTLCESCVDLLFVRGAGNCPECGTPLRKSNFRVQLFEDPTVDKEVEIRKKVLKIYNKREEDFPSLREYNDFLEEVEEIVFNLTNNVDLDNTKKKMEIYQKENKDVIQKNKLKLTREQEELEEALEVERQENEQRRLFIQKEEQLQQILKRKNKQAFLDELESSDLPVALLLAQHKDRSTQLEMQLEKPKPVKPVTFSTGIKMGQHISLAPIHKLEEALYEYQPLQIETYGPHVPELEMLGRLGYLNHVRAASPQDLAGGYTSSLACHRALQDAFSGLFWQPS
inactive: saracatinib -0.017 | sotrastaurin 0 | alvocidib -0.002 | Tubastatin A 0.006 | [1] 0.012 | defactinib -0.03 | rucaparib -0.046 | [2] -0.004 | encorafenib -0.006 | [3] -0.009 | [4] -0.025 | filanesib 0.073 | zotarolimus 0.011 | idasanutlin 0.021 | alisertib -0.047 | [5] -0.04 | gefitinib -0.039 | [6] 0.036 | lapatinib 0.009 | pictilisib -0.016

NA, A0A096LPI6
inactive: saracatinib 0.05 | sotrastaurin 0.017 | alvocidib -0.02 | Tubastatin A -0.037 | [1] 0.005 | defactinib 0 | rucaparib 0.007 | [2] -0.055 | encorafenib -0.009 | [3] 0.019 | [4] 0.008 | filanesib -0.044 | zotarolimus 0.019 | idasanutlin -0.014 | alisertib -0.034 | [5] -0.123 | gefitinib 0.018 | [6] 0.074 | lapatinib 0.029 | pictilisib -0.02

MRPS18B (UniProt Q9Y676)
inactive: saracatinib -0.038 | sotrastaurin 0.082 | alvocidib -0.059 | Tubastatin A 0.125 | [1] 0.007 | defactinib -0.016 | rucaparib 0.065 | [2] 0.225 | encorafenib 0.034 | [3] -0.027 | [4] 0.011 | filanesib 0.065 | zotarolimus 0.035 | idasanutlin -0.205 | alisertib 0.069 | [5] 0.024 | gefitinib 0.078 | [6] 0.018 | lapatinib -0.005 | pictilisib -0.106

NME1 isoform 2 (UniProt P15531)
Sequence of UniProt P15531 (P15531 whole entry, looked up): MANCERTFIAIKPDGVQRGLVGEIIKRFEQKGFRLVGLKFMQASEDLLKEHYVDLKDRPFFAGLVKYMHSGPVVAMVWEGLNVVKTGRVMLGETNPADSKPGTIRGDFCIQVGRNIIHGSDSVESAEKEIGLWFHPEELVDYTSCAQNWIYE
active: pictilisib 0.666
inactive: saracatinib -0.156 | sotrastaurin 0.049 | alvocidib -0.103 | Tubastatin A -0.024 | [1] -0.087 | defactinib -0.01 | rucaparib 0.035 | [2] 0.069 | encorafenib -0.032 | [3] 0.041 | [4] 0.017 | filanesib 0.007 | zotarolimus 0.001 | idasanutlin 0.022 | alisertib 0.062 | [5] 0.021 | gefitinib -0.063 | [6] 0.141 | lapatinib -0.009

OPA1 isoform 2 (UniProt O60313)
Sequence of UniProt O60313 (O60313 whole entry, looked up): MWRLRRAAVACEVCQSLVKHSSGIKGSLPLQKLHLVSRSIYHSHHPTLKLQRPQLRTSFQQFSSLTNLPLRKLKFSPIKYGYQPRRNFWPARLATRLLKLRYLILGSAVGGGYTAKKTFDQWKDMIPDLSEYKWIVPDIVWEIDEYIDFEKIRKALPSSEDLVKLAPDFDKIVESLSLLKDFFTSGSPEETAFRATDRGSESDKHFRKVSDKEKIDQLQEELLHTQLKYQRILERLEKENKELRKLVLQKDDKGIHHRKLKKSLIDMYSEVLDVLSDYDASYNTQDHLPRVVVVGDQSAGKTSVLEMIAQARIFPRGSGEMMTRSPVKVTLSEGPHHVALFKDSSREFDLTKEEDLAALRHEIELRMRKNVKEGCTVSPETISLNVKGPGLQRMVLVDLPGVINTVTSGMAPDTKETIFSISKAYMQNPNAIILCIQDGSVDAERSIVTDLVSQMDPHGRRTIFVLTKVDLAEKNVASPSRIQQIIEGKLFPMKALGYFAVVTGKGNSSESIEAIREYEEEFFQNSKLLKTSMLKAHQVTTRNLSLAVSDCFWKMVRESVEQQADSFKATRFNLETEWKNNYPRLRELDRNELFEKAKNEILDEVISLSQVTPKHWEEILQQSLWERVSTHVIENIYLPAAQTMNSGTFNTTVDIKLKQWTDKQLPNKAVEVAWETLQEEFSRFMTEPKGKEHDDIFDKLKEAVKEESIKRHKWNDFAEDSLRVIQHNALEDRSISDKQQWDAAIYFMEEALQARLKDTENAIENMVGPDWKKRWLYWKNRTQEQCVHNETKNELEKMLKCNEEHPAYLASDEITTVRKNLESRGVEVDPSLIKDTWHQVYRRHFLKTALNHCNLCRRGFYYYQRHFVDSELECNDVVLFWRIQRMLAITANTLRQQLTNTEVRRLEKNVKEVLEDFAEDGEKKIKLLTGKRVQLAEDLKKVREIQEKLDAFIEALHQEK
active: [5] -0.249
inactive: saracatinib -0.072 | sotrastaurin -0.005 | alvocidib -0.047 | Tubastatin A 0.054 | [1] -0.047 | defactinib -0.024 | rucaparib -0.001 | [2] 0.064 | encorafenib 0.056 | [3] -0.047 | [4] -0.01 | filanesib -0.118 | zotarolimus 0.035 | idasanutlin -0.105 | alisertib 0.002 | gefitinib -0.002 | [6] 0.002 | lapatinib 0.024 | pictilisib -0.07

MRFAP1 (UniProt Q9Y605)
Sequence of UniProt Q9Y605 (Q9Y605 whole entry, looked up): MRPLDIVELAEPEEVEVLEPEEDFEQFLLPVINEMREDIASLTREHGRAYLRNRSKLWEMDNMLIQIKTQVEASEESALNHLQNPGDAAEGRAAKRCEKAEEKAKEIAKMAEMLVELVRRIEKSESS
inactive: saracatinib -0.118 | sotrastaurin 0.102 | alvocidib -0.097 | Tubastatin A 0.329 | [1] -0.003 | defactinib -0.051 | rucaparib -0.099 | [2] -0.002 | encorafenib 0.141 | [3] -0.027 | [4] 0.015 | filanesib -0.012 | zotarolimus -0.018 | idasanutlin 0.173 | alisertib -0.435 | [5] -0.154 | gefitinib -0.036 | [6] 0.157 | lapatinib -0.093 | pictilisib -0.01

Reference: the supplement of paper PMC10849652
